# Screening results as filed in PubChem.
# Shown are actives, neighbours in structure and some others; about 12% of the full set was active somewhere.
# WT yeast gro inh = growth inhibition of WT yeast, mitochondrial fusion screen | mitochondrial fusion phenotypic screen, WT strain | inhibition, % at 10 µM | 190,000 compounds, 2.1% hits | AID 1362; in the data active = inhibition above about 58%; tested in S. cerevisiae
# KCC2 mod = modulators of human KCC2 chloride dependent transport. AID 1456. 190,000 compounds, 2.2% hits. B-score of Tl+ flux slope (higher = more flux/activation; lower = inhibition) at 10 µM. Q9H2X9. KCC2 cells, thallium flux FluoZin-2 fluorescence;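 active = thallium flux slope and its plate-corrected score both differing from the plate sample mean at a set confidence after two filtering rounds, in either direction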;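 also: slope of fluorescence scaled to starting intensity during 10 to 20 s after thallium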
# ROMK primary = modulators of human ROMK potassium channel. AID 1918. 130,000 compounds, 2% hits. P48048. Tet-inducible ROMK, thallium flux fluorescence; actives lie on both sides. B-score at 10 µM;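 active = signal ratio slope over the read window, or its plate-corrected B-score, at least 3 SD from the plate mean, either direction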;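 also: B-score of the F/F0 ratio slope over 7 to 12 s after thallium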
# Target sequence (P48048 whole entry, looked up): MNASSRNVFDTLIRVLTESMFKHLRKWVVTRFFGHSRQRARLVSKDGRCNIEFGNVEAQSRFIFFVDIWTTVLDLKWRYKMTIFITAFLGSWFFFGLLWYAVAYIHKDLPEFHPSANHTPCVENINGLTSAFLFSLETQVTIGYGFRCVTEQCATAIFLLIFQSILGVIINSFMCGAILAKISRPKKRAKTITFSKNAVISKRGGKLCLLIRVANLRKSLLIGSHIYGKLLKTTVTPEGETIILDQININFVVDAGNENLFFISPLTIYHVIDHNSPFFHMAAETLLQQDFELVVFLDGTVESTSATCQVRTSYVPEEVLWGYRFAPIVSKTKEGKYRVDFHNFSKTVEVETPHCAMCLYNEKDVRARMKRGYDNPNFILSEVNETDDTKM
# L major viab = inhibitors of Leishmania major promastigote growth; Leishmania major promastigotes, resazurin fluorescence viability; inhibition, % at 10 µM; 200,000 compounds, 9% hits; AID 1063; in the data active = inhibition above about 50%;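 also: promastigotes grown with compound for 44 hours at 28 °C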
# Insulin prom inh = TRM-6 insulin promoter activity inhibition | TRM-6 cells (human fetal islet line), insulin promoter-eGFP reporter, imaging; reporter expression induced with tamoxifen | inhibition, % at 2 µM | 130,000 compounds, 0.9% hits;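 active = inhibition above the mean plus 3 SD, with well images judged a real hit on visual review, cut at about 60% in these data, passing the limit was not always enough; inconclusive = inhibition over the cutoff but images rejected on review; inactive = inhibition not above the cutoff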
# Insulin prom up = MIN6 insulin promoter up-regulation; MIN6 insulin promoter-GFP reporter, high-content imaging; hits give high values; z-score at 5 µM; 190,000 compounds, 0.3% hits; AID 1625;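 active = z-score above 3 at 5 µM with at least 500 cells counted in the well; inconclusive = wells under 500 cells, flagged as cytotoxic or low count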
# Numbers without * were called inactive; ? = inconclusive; . = not tested or not shown.
SMILES,WT yeast gro inh,KCC2 mod,ROMK primary,L major viab,Insulin prom inh,Insulin prom up
COc1cc(CN2CCC(C(=O)N3CCCC(C)C3)CC2)cc(OC)c1O (stereo not drawn),-5.1,-3.4,-0.0746,-3.1,.,-1.23
Cc1ccc(NC(=S)N(N)CCO)cc1,-1.9,-0.248,-0.635,-4.2,14.3,0.71
COc1ccc(-c2cc(C(=O)Nc3ccc(C)cc3)no2)cc1,-8.5,0.734,0.407,0.0,25.0,-0.86
O=C(C1CC(=O)N(C2CCCC2)C1)N1CCC(Cc2ccccc2)CC1 (stereo not drawn),15.9,.,.,70.2*,34.4,-0.07
OC(CN1CCN(c2ccccn2)CC1)Cn1c2ccccc2c2ccccc21 (stereo not drawn),38.0,-0.765,.,99.7*,6.9,-0.24
CCCc1n[nH]c(=O)[nH]1,0.8,1.46,0.525,-4.8,.,0.02
CCOc1ccccc1N1CCN(C(=S)NCc2ccc(Cl)cc2)CC1,77.6*,0.957,-0.111,15.5,.,-0.28
CNC(=S)N(Cc1cccs1)Cc1cc2ccc(OC)cc2[nH]c1=O,-26.4,0.142,-0.00967,70.3*,0.0,-0.39
COc1ccc(-c2cc(CNC(=O)CCl)on2)cc1,3.8,.,.,66.3*,-3.6,.
O=C(C1CCCN(CCCc2ccccc2)C1)N1CCCCC1 (stereo not drawn),0.5,0.0893,.,-7.9,-6.2,0.11
COc1ccccc1NS(=O)(=O)c1cc(NC(=O)c2cccs2)ccc1N1CCCC1,17.1,-0.143,1.21,93.5*,20.6,-0.98
NCCOc1ccc(C2CCCCC2)cc1,15.6,0.453,-0.591,100.0*,.,.
CCCCNC(=O)COC(=O)c1ccc(SC)cc1OC,-6.0,-0.495,0.125,0.6,0.0,-0.52
O=C(NC1CCCCC1)C(c1ccccc1)N1CCc2ccccc21 (stereo not drawn),-0.2,-0.489,.,50.4*,.,-0.13
Cc1ccc(C(=O)/C=C/c2ccc(F)cc2)o1,-1.5,0.516,-1.29,97.8*,3.9,0.99
CSc1cccc(NC(=O)C2CCCN(S(=O)(=O)c3cnc[nH]3)C2)c1 (stereo not drawn),-0.3,.,.,-3.8,.,0.12
CC(C)Cc1ccc(C(C)C(=O)OCC(=O)c2c[nH]c3ccccc23)cc1 (stereo not drawn),69.2*,.,0.256,9.1,14.8,.
Cc1ccc(NC(=O)CN2C(=O)S/C(=C\C(=O)Nc3ccc(Cl)cc3)C2=O)cc1,10.9,0.0392,-0.062,62.6*,28.0,-0.25
CCOC(=O)C1(Cc2cccc(OC)c2)CCN(Cc2ccccc2OC)CC1,9.3,0.193,-1.33,20.2,.,-0.67
Cc1cc(C)c(C(=O)/C=C/c2ccc(C(C)C)cc2)c(=O)[nH]1,-25.6,-0.825,-0.678,84.2*,.,0.13
CCN(CC)c1ccc(NC(=O)c2ccccc2Br)cc1S(=O)(=O)Nc1ccccc1OC,-5.9,0.121,.,96.7*,-16.9,-0.84
COc1ccccc1OCCNS(=O)(=O)c1ccc2oc3ccccc3c2c1,45.2,-2.09,0.0569,-0.9,-56.7,0.58
COC(=O)C1C(O)=C(C=NC2CCCCC2)C(=O)CC1(C)C (stereo not drawn),6.5,0.0357,.,-9.0,50.0,1.25
Cn1c(=O)[nH]c(=O)c2c1nc(N(CCO)Cc1ccccc1)n2CCCc1ccccc1,-16.9,.,.,30.5,.,-1.05
COc1cc(NC(=O)N[C@@H](Cc2ccccc2)C(=O)O)cc(OC)c1,-14.9,-0.308,0.972,-2.9,50.0,1.34
SMILES,WT yeast gro inh,KCC2 mod,ROMK primary,L major viab,Insulin prom inh,Insulin prom up
Cc1nn(Cc2ccc(C(=O)NC(C)(C)C)o2)c(C)c1Br,-32.5,0.664,.,0.6,-9.1,?
COc1cc(NC(=O)C(=O)NCCN2CCNCC2)c(OC)cc1Cl,2.2,-0.359,-0.835,45.2,18.8,.
O=C(NC(=S)N(CCCCO)C1CCCCC1)c1sc2ccccc2c1Cl,42.0,.,3.15*,92.3*,.,-1.07
CCC(C)(c1nnnn1-c1c(C)cccc1C)N(N=O)c1cccc(C(F)(F)F)c1 (stereo not drawn),55.3,-0.757,.,100.0*,.,-0.83
COC(=O)c1c(NC(=O)Cn2cnc([N+](=O)[O-])n2)sc2c1CCC(C)C2 (stereo not drawn),15.7,-0.158,.,99.8*,-27.6,-0.1
COc1cc(C2c3c(-c4ccccc4)n[nH]c3C(=O)N2c2ccccc2)ccc1O (stereo not drawn),-2.7,-2.37,.,2.6,-27.3,.
S=C1NC2(CCCCC2)Cc2ccccc21,68.6*,0.966,-0.535,-0.1,26.7,.
COc1ccc(-c2cc(C(F)(F)F)n3ncc(C(=O)N4CCc5ccccc5C4)c3n2)cc1,31.1,0.0838,-2.33,29.0,.,-0.42
CCc1cccc2c(C(=O)COC(=O)c3ccc([N+](=O)[O-])s3)c[nH]c12,96.2,-0.157,.,100.4*,-16.9,0.49
N=C1/C(=C/c2cccn2CCOc2ccccc2)C(=O)N=C2SC=C(c3ccccc3)N12,2.5,0.0352,-0.43,58.6*,-11.1,-0.54
CN1CCN(C2=Cc3ccc(Cl)cc3Sc3ccc(F)cc32)CC1,50.9,0.148,0.246,95.4*,19.1,.
O=C(NC1(C(=O)NC2CCCCC2)CCCCC1)c1ccc2c(c1)OCO2,-3.0,0.601,.,93.3*,-22.9,0.21
CNc1ccc(Br)cc(C(=O)/C=C/c2ccc3c(c2)OCO3)c1=O,-0.6,-0.348,.,71.9*,-25.0,0.03
Cc1[nH]n(-c2ccccc2)c(=O)c1/C=N/NC(=O)c1cccc([N+](=O)[O-])c1,-8.2,.,.,-3.8,-15.4,-0.2
COc1ccc(-n2nnnc2SCC(=O)Nc2cccc(NC(C)=O)c2)cc1OC,5.1,.,.,-2.9,-45.5,0.1
O=C(CCN1CCOCC1)c1ccc(Br)cc1,-6.9,-0.802,0.147,33.1,.,-0.17
Cc1ccc(C(=O)N/C(=C/c2ccc(-c3cccc([N+](=O)[O-])c3)o2)C(=O)NC(C)C)cc1,-4.8,-1.09,-0.465,2.2,.,0.23
NC(=S)NNC(=O)[C@@H]1CCCC[C@@H]1C(=O)O,-0.7,0.796,0.221,-6.9,0.0,0.44
CCC(C(=O)Nc1cc(C)on1)c1ccccc1 (stereo not drawn),-2.6,.,0.315,-2.1,70.0*,0.26
Cc1c(C(=O)O)oc2c3c(ccc12)OCCO3,-4.5,.,0.853,-2.6,.,0.1
CCN(Cc1ccccc1)S(=O)(=O)c1ccc(C(=O)Nc2nnc(-c3ccccc3OC)o2)cc1,-17.6,1.18,.,98.5*,.,0.62
COc1ccccc1NC(=O)Nc1ccc2c(c1)nc(C)n2C,20.8,0.0119,1.1,-5.1,17.9,.
COC(=O)c1ccc(Oc2c(C(F)(F)F)oc3c(CN4CCN(C)CC4)c(O)ccc3c2=O)cc1,7.8,.,.,99.8*,-8.3,.
Cn1c(SCC(=O)C(C)(C)C)nnc1-c1ccc(F)cc1,-8.2,-0.683,0.0175,0.8,.,-0.29
O=[N+]([O-])c1ccccc1N/N=C/c1c[nH]c2ccccc12,-1.3,-0.516,.,1.1,40.0,.
CCOC(=O)c1ccc(NC(=O)c2cccc(S(=O)(=O)N3c4ccccc4CC3C)c2)s1 (stereo not drawn),29.7,0.0673,.,99.2*,11.7,-2.71
CSc1ccc(/C=N/n2c(Cc3ccc(Br)cc3)n[nH]c2=S)cc1,71.2*,2.7,-0.0397,-1.8,-18.2,-0.26
